Test results from the supplement of paper PMC11577813, “Eurasian spruce bark beetle detects lanierone using a highly expressed specialist odorant receptor, present in several functional sensillum types” (BMC Biology, 2024).
± gives the standard deviation of the averaged measurements.

Tests used:
Assay in all cases: net action potential response of A-neuron (blank-subtracted) (spikes/s (Hz)); higher = stronger excitation
Details in all cases: 10 µg on filter paper; neuron: A neuron (large spike amplitude)
[1] = test system: (+)-isopinocamphone A-neuron OSN class
Summary of the method: (§1)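 Live lab-reared adult Ips typographus each had one antenna fixed, and single sensillum recordings were made with tungsten electrodes under a humidified, charcoal-filtered airstream of 1.8 L/min. A 0.5 s pulse at 0.3 L/min delivered each compound, 10 μg in paraffin oil on filter paper inside a pipette, and spikes were counted in 0.5 s windows. In AutoSpike, spikes from the large-amplitude A-neuron or the small-amplitude B-neuron were counted, the pre-stimulus count was subtracted, and the result was converted to spikes/s, blank-subtracted and averaged across sensilla, of which there were 1–4.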

[2] = test system: (5S,7S)-trans-conophthorin A-neuron OSN class
Summary of the method: as §1

[3] = test system: myrcene A-neuron OSN class
Summary of the method: as §1

[4] = test system: p-cymene A-neuron OSN class
Summary of the method: as §1

SMILES | net action potential response [1] | net action potential response [2] | net action potential response [3] | net action potential response [4]
Cc1ccccc1 [Toluene] | 0.667 ± 3.1 | 4 ± 2.3 | 6 | 2 ± 4
C=CCc1ccc(OC)cc1 [Estragole] | -1.33 ± 1.1 | -0.5 ± 6.6 | -2 | 9.33 ± 7
O=Cc1ccccc1 [Benzaldehyde] | 21.3 ± 15 | -4 ± 2 | 4 | 2 ± 2
